Laboratory results published in PubChem BioAssay (NCI).
The panel holds about 79,000 compounds, 15% with a hit somewhere; the sample as a whole holds those more often. Unmarked numbers belong to inactive results. Activity calls are given as the source filed them. Cut-off read from the data, not from the text of the source: active = growth inhibition above about 70%; inactive = the rest.

What was measured:
[1] = NCI Yeast Anticancer Drug Screen. Data for the rad50 strain (AID 155);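 note: 0% = growth of vehicle-only cultures of the same strain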; details: S. cerevisiae rad50 strain growth inhibition, active compounds read high
Outline: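 Readout: growth inhibition relative to vehicle-treated cultures. Compound exposure was carried out in a genetically defined yeast strain deficient in DNA damage repair.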

[2] = NCI Yeast Anticancer Drug Screen. Data for the mec2-1 strain (AID 157); details: S. cerevisiae mec2-1 strain, active compounds read high
Outline: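 Yeast mec2-1 mutant treated with compound. Readout: growth inhibition vs vehicle controls.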

[3] = NCI Yeast Anticancer Drug Screen. Data for the sgs1 mgt1 strain (AID 161);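 note: 0% = growth of cultures given vehicle only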; details: S. cerevisiae sgs1 mgt1 strain, active compounds read high
Outline: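 Test agents were incubated with a DNA-repair-mutant yeast strain. Growth was then read and compared against vehicle-treated controls.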

[4] = NCI Yeast Anticancer Drug Screen. Data for the cln2 rad14 strain (AID 165);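 note: 0% = growth equal to vehicle treated cultures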; details: S. cerevisiae cln2 rad14 strain, active compounds read high
Outline: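 cln2 rad14 yeast strain; compound exposure; growth inhibition read vs vehicle controls.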

[5] = NCI Yeast Anticancer Drug Screen. Data for the bub3 strain (AID 167); details: S. cerevisiae bub3 mutant strain, active compounds read high
Outline: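 Readout: yeast growth inhibition, expressed relative to vehicle-only wells. The test organism is a mutant strain from a panel with lesions in DNA repair or checkpoint genes.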

[6] = NCI Yeast Anticancer Drug Screen. Data for the mlh1 rad18 strain (AID 175); details: S. cerevisiae mlh1 rad18 strain growth inhibition, active compounds read high
Outline: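 Yeast w/ defined DNA-repair lesions; compound exposure; growth vs vehicle controls → % inhibition.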

[7] = at 5.0 µM (retest, dose inferred, filed as 0.5)
[8] = at 50.0 µM (retest, dose inferred, filed as 5.0)

SMILES | growth inhibition [1, 7] | growth inhibition [1, 8] | growth inhibition ([1]; at 50.0 µM) | growth inhibition [2, 7] | growth inhibition [2, 8] | growth inhibition ([2]; at 50.0 µM) | growth inhibition [3, 7] | growth inhibition [3, 8] | growth inhibition ([3]; at 50.0 µM) | growth inhibition [4, 7] | growth inhibition [4, 8] | growth inhibition ([4]; at 50.0 µM) | growth inhibition [5, 7] | growth inhibition [5, 8] | growth inhibition ([5]; at 50.0 µM) | growth inhibition [6, 7] | growth inhibition [6, 8] | growth inhibition ([6]; at 50.0 µM)
O=C(O)c1ccc(N=CC2CO2)cc1 (configuration not stated) | 23% | 11% | -2% | 44% | 64% | 0.45% | 13% | 10% | 7.05% | 96% (active) | 99% (active) | 21.8% | 90% (active) | 98% (active) | -10% | 32% | 22% | -3.15%
COc1ccc(/C=C2/C(=O)ON=C2C)cc1OC | -15% | 35% | 93.3% (active) | -14% | 48% | 85.5% (active) | -14% | 48% | 89.1% (active) | -12% | 17% | 42.7% | -3% | 55% | 94.6% (active) | -9% | 61% | 79.2% (active)
CCc1ccccc1NC(=O)C(C#N)C1=C(Cl)C(=O)c2ccccc2C1=O (configuration not stated) | 53% | 98% (active) | 97.2% (active) | 71% (active) | 98% (active) | 98.7% (active) | 51% | 98% (active) | 97.3% (active) | 20% | 98% (active) | 50.9% | 94% (active) | 98% (active) | 97.3% (active) | 44% | 97% (active) | 98.1% (active)
N#C/C=C/C=C/C#N | 1% | 2% | 24.4% | 5% | 2% | 79.8% (active) | 2% | 3% | 6.95% | -1% | -3% | 78.4% (active) | -2% | -5% | 99.5% (active) | -4% | -1% | 56.3%
FC(F)(F)c1cc(NC(=S)SC2CCCCC2)ccc1Cl | 12% | 97% (active) | 41% | 4% | 99% (active) | 79.2% (active) | 4% | 98% (active) | 88% (active) | -16% | 97% (active) | 88.8% (active) | 12% | 98% (active) | 85.9% (active) | 16% | 97% (active) | 90% (active)
CCCN(CCC)C(=S)N/N=C/c1cccc(C)n1 | -8% | 100% (active) | 90.3% (active) | -33% | 99% (active) | 93.2% (active) | -40% | 98% (active) | 92.8% (active) | -9% | 100% (active) | 93.1% (active) | -32% | 100% (active) | 92.5% (active) | -8% | 99% (active) | 89.7% (active)
O=C(NCC#CCO)C(F)(F)F | -15% | -1% | -0.9% | -14% | -18% | 13.2% | -3% | -8% | 11.7% | 3% | 9% | 47.8% | -21% | -5% | 11.1% | -5% | -10% | 45.1%
COc1ccc2c(Cc3cccc([N+](=O)[O-])c3)cncc2c1O | 4% | 68% | 29.8% | -2% | 86% (active) | 35.4% | -6% | 65% | 24% | 4% | 76% (active) | 37.1% | 3% | 91% (active) | 85% (active) | 5% | 92% (active) | 58.8%
CCCCCCNC(=S)N/N=C(\C)c1ccccn1 | 72% (active) | 99% (active) | 76.3% (active) | 86% (active) | 99% (active) | 85.7% (active) | 63% | 99% (active) | 90% (active) | 90% (active) | 95% (active) | 90.3% (active) | 98% (active) | 99% (active) | 90.5% (active) | 97% (active) | 93% (active) | 91.2% (active)
O=[N+]([O-])c1ccc(-c2nc3c(o2)CCC3)cc1 | -85% | -83% | 9.15% | -15% | -15% | -2.9% | -22% | -22% | 6.4% | -57% | -62% | 25.1% | -72% | -82% | -4.6% | -92% | -61% | 3.25%
COc1ccc(CSC(=S)Nc2cc(C)c(C)cc2[N+](=O)[O-])cc1 | 9% | 93% (active) | 95.8% (active) | 6% | 95% (active) | 97.8% (active) | 46% | 96% (active) | 97.5% (active) | -11% | 90% (active) | 93% (active) | 4% | 96% (active) | 97% (active) | 60% | 95% (active) | 98% (active)
O=C(CC(=O)c1ccccc1)CC(=O)c1cccc(Cl)c1 | -1% | 87% (active) | 81.1% (active) | 5% | 89% (active) | 65% | -1% | 87% (active) | 76.2% (active) | -9% | 77% (active) | 18.4% | 8% | 94% (active) | 78.5% (active) | 4% | 93% (active) | 85.2% (active)
CC1=CC2N(C=C1)C(c1ccccc1)=NON2c1cc(C)ccn1 (configuration not stated) | -20% | -10% | 24.7% | -23% | 14% | 33% | -1% | 23% | 62.5% | -39% | 7% | 25.1% | -44% | -14% | 5.7% | -34% | 38% | 68.9%
S=C1NC2=C(CSC/C2=C\c2cccc(Br)c2)C(c2cccc(Br)c2)N1 (configuration not stated) | 9% | 98% (active) | 92.7% (active) | 1% | 98% (active) | 94.3% (active) | -1% | 98% (active) | 95.7% (active) | -8% | 96% (active) | 90% (active) | -15% | 98% (active) | 93.8% (active) | 5% | 98% (active) | 93.8% (active)
O=C(C=P(c1ccccc1)(c1ccccc1)c1ccccc1)c1ccccc1-c1ccccc1C(=O)C=P(c1ccccc1)(c1ccccc1)c1ccccc1 | 98% (active) | 92% (active) | 87.9% (active) | 99% (active) | 92% (active) | 90.8% (active) | 99% (active) | 87% (active) | 90.5% (active) | 97% (active) | 93% (active) | 88.5% (active) | 99% (active) | 93% (active) | 88.2% (active) | 95% (active) | 88% (active) | 90.4% (active)
O=C(Nc1ccc([N+](=O)[O-])cc1[N+](=O)[O-])C(=O)C(C(=O)c1ccc(Cl)c(Cl)c1)C1OC(=O)c2ccccc21 (configuration not stated) | 27% | 27% | 67% | 25% | 25% | 40.9% | 22% | 22% | 61.8% | 30% | 30% | 72.3% (active) | 31% | 31% | 53.5% | 16% | 16% | 39.6%
CC1CCN(CCOC(=O)C(c2ccccc2)C2C=CCCC2)C1 (configuration not stated) | 8% | 34% | 62.9% | 3% | 37% | 16.9% | 8% | 77% (active) | 51.1% | 7% | 37% | 41.8% | 9% | 55% | 36.5% | 14% | 75% (active) | 52.7%
CCCCCN(CCCCC)C(=S)Nc1ccccc1 | -36% | 67% | 84.9% (active) | -5% | 85% (active) | 80.5% (active) | -19% | 83% (active) | 77% (active) | -22% | 74% (active) | 80.9% (active) | 1% | 94% (active) | 87.8% (active) | -4% | 90% (active) | 89.4% (active)
C1=NC2c3ccccc3Cc3cccc1c32 (configuration not stated) | -20% | 94% (active) | 95.4% (active) | -3% | 97% (active) | 95.8% (active) | 7% | 97% (active) | 95.3% (active) | -28% | 96% (active) | 93.6% (active) | 2% | 97% (active) | 93.3% (active) | -13% | 97% (active) | 94.3% (active)
